Here are results for six compounds from PubChem BioAssay (NCATS).

Several values for one entry are separate records, joined by “and”; a condition that tells them apart may be missing. Equal entries are not always repeated. Values without a mark were called inactive. Results filed as inconclusive are left out. Activity calls are given as the source filed them. Unless noted, the call rests on the fitted dose curve; in most records, active means well fitted curve in the direction sought with a large enough effect; inconclusive means small, poorly fitted or top-dose-only effect, or another doubt; inactive means no such curve, though single readings can be large; an effect the other way counts as inactive or inconclusive. Some results are limits rather than exact numbers.

Test [1] is described as follows: Cell Viability - MRC5 (AID 434; calls by dose curve;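 further: potency means the concentration at half of the fitted maximal effect; potency reflects cytotoxicity seen as loss of intracellular ATP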). The following applies: MRC5 lung fibroblast viability, qHTS. The essentials: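 MRC5 normal human lung fibroblasts, 1500 cells/well, exposed to compound for 40 hr at 37 C. Cellular ATP was read by CellTiter-Glo luminescence; data normalized to DMSO and 100 uM tamoxifen, with AC50 from Hill fits.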
(qHTS replaces the single test concentration by a dilution series.)

Test [2] is described as follows: Cell Viability - HUV-EC-C (AID 542). Further: on the % scale 0 is the no-effect control and ±100 the full control effect; nearly all actives have a fitted effect of over 35% in size. The note with it: HUV-EC-C endothelial cell viability, qHTS; series mostly up to 92.2 µM. The method in brief:
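qHTS cytotoxicity: HUV-EC-C, 1000 cells/well, 5 hr settle, compound 40 hr 37 °C, CellTiter-Glo, luminescence. AC50 via Hill equation.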

The nature of test [3]: Cellular Toxicity (caspase-3) HepG2 (AID 654).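 Further: cells exposed to compound for 16 hours before reading; 0% = DMSO alone and 100% = caspase signal from 100 µM tamoxifen.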 The following applies: HepG2 caspase-3 activation, luminescence; series mostly up to 92.2 µM. The essentials:
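Cells plated 5 hr at 37 °C, compound added, incubated 16 hr at 37 °C. Caspase-Glo 3/7 reagent followed, 20 min at room temperature, then luminescence read. Activation scored as signal increase; AC50 from Hill fit.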

Test [4] in a line: Cellular Toxicity (caspase-3) HUV-EC-C (AID 656). The following applies: HUV-EC-C cells, caspase-3 activation (apoptosis); series mostly up to 92.2 µM. The method in brief:
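Luminescent caspase-3/7 activation (aminoluciferin substrate cleavage) in HUV-EC-C cells after 16 hr compound exposure, 37°C. Signal normalized to DMSO basal and 100 uM tamoxifen as 100%; AC50 from concentration-response fitted with the Hill equation.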

The nature of test [5]: Cellular Toxicity (caspase-3) SHSY5Y (AID 657). The following applies: SH-SY5Y caspase-3 activation; series mostly up to 91.7 µM. The essentials: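 Luminescent caspase-3/7 readout (aminoluciferin release) in SH-SY5Y cells after 16 h compound exposure in complete medium. Activity scaled between DMSO basal and 10 uM staurosporine as 100%; concentration-response fitted to Hill equation for AC50.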

A short description of test [6]: Cellular Toxicity (caspase-3) Mesangial (AID 660).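 Further: combined caspase 3 and 7 activity read by Caspase-Glo luminescence.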 The note with it: mesangial cells, normalized: DMSO 0%, 100 µM tamoxifen 100%; series mostly up to 91.7 µM. The method in brief:
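Mesangial cells, 1000/well, 5 h settle at 37 °C; compound 16 h, 37 °C; Caspase-Glo 3/7 reagent 20 min RT; luminescence. Norm.: DMSO = 0%, tamoxifen 100 uM = 100%. AC50, Hill fit.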

Test [7] is described as follows: Cellular Toxicity (caspase-3) SK-N-SH (AID 661). The following applies: SK-N-SH caspase-3 activation, qHTS, DMSO as zero, staurosporine as full; series mostly up to 91.7 µM. The essentials:
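Human neuroblastoma SK-N-SH, 1500 cells/well, 5 hr pre-incubation, then compound 16 hr, 37 °C. Caspase-Glo 3/7 reagent, 1 hr RT, luminescence. Norm. to DMSO/10 uM staurosporine; Hill-fit AC50.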

The nature of test [8]: Cellular Toxicity (caspase-3) H-4-II-E (AID 663). The following applies: H-4-II-E rat hepatoma; Potency: caspase-3 activation; series mostly up to 92.2 µM. The method in brief: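 Rat hepatoma H-4-II-E cells (1500/well) plated 5 hr, then exposed to compound titrations for 16 hr at 37 °C. Caspase-Glo 3/7 luminescence read after 20 min at RT; data normalized to DMSO and 100 uM tamoxifen, AC50 from Hill fits.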

The nature of test [9]: Cellular Toxicity (caspase-3) N2a (AID 665).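 Further: compound exposure lasted 16 h at 37 °C before readout.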 The note with it: N2a cells, luminescence, normalized: DMSO 0%, 10 µM staurosporine 100%; series mostly up to 92.2 µM. The essentials:
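N2a cells, 1500/well, 5 h settle at 37 °C; cpd 16 h, 37 °C; Caspase-Glo 3/7, 1 h RT; luminescence. Norm: DMSO = 0, 10 uM staurosporine = 100%. AC50, Hill fit.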

Test [10] can be described thus: Cellular Toxicity (caspase-3) NIH 3T3 (AID 666).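 Further: 0% = DMSO basal and 100% = 100 µM tamoxifen stimulation.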 The following applies: NIH 3T3 caspase-3 activation, apoptosis/toxicity, 0% DMSO, 100% is 100 µM tamoxifen; series mostly up to 92.2 µM. The method in brief: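 Luminescence from aminoluciferin released by caspase-3/7 cleavage of a peptide substrate served as read-out. Mouse fibroblast NIH 3T3 cells were exposed to compounds over a concentration range for 16 hours, and AC50 values came from standard Hill modelling.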

Test [11] in a line: Cellular Toxicity (caspase-3) Renal Proximal Tubule (AID 667).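 Further: cells exposed to compound for 16 hours at 37 °C before detection.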 The following applies: renal proximal tubule cells, primary cells freshly taken from rat; Potency: caspase-3 activation; series mostly up to 91.7 µM. The method in brief:
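Luminescent caspase 3/7 signal from peptide-aminoluciferin cleavage measures apoptosis in freshly isolated rat kidney proximal tubule cells after 16 h compound exposure. Concentration-response data are normalized to DMSO and 10 uM staurosporine, and AC50 values come from Hill equation fits.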

Test [12] in a line: MultiTox-Fluor Cytotoxicity Assay - LYMP1-001 - Dead Cells (AID 946).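 Further: 0% = DMSO and 100% = tetraoctylammonium bromide.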 The following applies: LYMP1-001 lymphoblastoid cells, dead-cell protease fluorescence; series mostly up to 92.2 µM. The method in brief:
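In this qHTS, 15 uM tetraoctylammonium bromide defined 100% and DMSO defined basal activity. Lymphoblastoid cells (LYMP1-001, 2500 per well) received compound for 16 hr at 37 C before a fluorogenic dead-cell substrate readout at 485/520 nm.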

Test [13] in a line: MultiTox-Fluor Cytotoxicity Assay - LYMP1-003 - Dead Cells (AID 961). Further: nearly all actives have a fitted effect of over 70% in size. Further: potency means the concentration at half of the fitted maximal effect. The following applies: LYMP1-003 lymphoblastoid cells, dead-cell protease fluorescence; series mostly up to 92.2 µM. The essentials:
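Acute toxicity is scored as increased dead-cell protease activity in human lymphoblastoid LYMP1-003 cells after 16 h compound exposure in complete culture medium. Activity is normalized to DMSO basal and 15 uM tetraoctylammonium bromide as full response.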

Test [14] is described as follows: MultiTox-Fluor Cytotoxicity Assay - LYMP1-003 - Live Cells (AID 962). Further: potency means the concentration at half of the fitted maximal effect. The note with it: LYMP1-003 lymphoblastoid cells, MultiTox-Fluor live-cell protease fluorescence; series mostly up to 92.2 µM. The essentials:
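qHTS, 1536-well; 2500 cells/well LYMP1-003; 5 hr 37 C settle; cpd 16 hr 37 C; MultiTox-Fluor reagent 60 min RT; live-cell protease fluor. 405/510; Hill-fit AC50; tetraoctylammonium bromide pos. ctrl.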

Test [15] is described as follows: Cell Viability - LYMP1-003 - Assay at 24 hr (AID 963).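 Further: plate controls were DMSO only for no effect and tetraoctylammonium bromide positive control for full effect.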 The note with it: LYMP1-003 lymphoblastoid cell viability; series mostly up to 92.2 µM. The method in brief: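 Cells seeded at 2500/well, 5 hr at 37 C; compounds added; 24 hr at 37 C; CellTiter-Glo added, 30 min room temperature; luminescence read. Decrease in ATP taken as cytotoxicity, AC50 from Hill modelling.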

Test [16] can be described thus: Cell Viability - LYMP1-002 - Assay at 24 hr (AID 993). Further: on the % scale 0 is the no-effect control and ±100 the full control effect. The following applies: LYMP1-002 lymphoblastoid cells viability; series mostly up to 92.2 µM. The method in brief: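 Cells plated 2500/well, 5 hr 37 C; compounds added, 24 hr 37 C; CellTiter-Glo added, 30 min RT; luminescence read. Tetraoctylammonium bromide positive control. Hill-equation AC50.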
Test [17] is described as follows: qHTS Assay for Identification of Small Molecule Inducers of Hypoxia Response (AID 2120; active means well fitted curve in the direction sought with a large enough effect in the signal ratio, with a control signal flat, not every such curve was filed as active; the % refers to the signal ratio; further: 0% is about no effect). The following applies: hypoxia response reporter cells, beta-lactamase ratio readout; series mostly up to 104 µM. The essentials:
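ME-180 HRE-bla cells plated in Opti-MEM/0.5% dialyzed FBS, rested 4-5 h, then dosed with compound titrations by pin tool. After 17 h at 37 degrees C, CCF4 dye loaded 2.5 h at RT; 460/530 nm ratio gave %Activity and AC50.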

The target in test [18] is Peroxisome proliferator-activated receptor alpha (Homo sapiens) (UniProt Q07869). In words: qHTS assay for small molecule agonists of the peroxisome proliferator-activated receptor alpha (PPARalpha) signaling pathway (AID 651778). Further: % of control where 0% means no effect. The following applies: PathHunter PPARalpha complementation, chemiluminescence, 6 h; max response: active compounds read high. The method in brief:
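Enzyme-fragment complementation assay in which ligand-bound PPARalpha translocates and forms an active enzyme that generates chemiluminescence. Cells were plated overnight, exposed to compound for 6 hr at 37 C, and then given detection reagent for 60 min at room temperature.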

Test [19] in a line: qHTS assay for small molecule agonists of the antioxidant response element (ARE) signaling pathway measured by Nrf2-dependant transcriptional activity - cell viability counter screen (AID 720653; active means well fitted curve in the direction sought with a large enough effect in the repeat runs; an effect the other way counts as inactive or inconclusive; further: on the % scale 0 is the no-effect control and ±100 the full control effect). The note with it: ARE-bla HepG2 viability, CellTiter-Glo ATP luminescence, 16 h; max response: active compounds read low. The method in brief:
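ARE-bla HepG2 cells treated with compounds for 16 h at 37C; this counter screen measures viability as intracellular ATP by CellTiter-Glo luminescence after 30 min at room temperature.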

The nature of test [20]: qHTS assay for cell viability of the p53RE-bla HCT-116 cell line (AID 743292). Further: on the % scale 0 is the no-effect control and ±100 the full control effect; nearly all actives have a fitted effect of over 55% in size. The following applies: p53RE-bla HCT-116 viability, ATP luminescence, 16 h; series mostly up to 95 µM. The essentials:
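Compound-exposed HCT-116 (p53RE-bla) cells, 4,000 per well, were kept 16 h at 37 C following a 5 h preincubation. Cell number was estimated from total ATP by CellTiter-Glo luminescence read after 30 min at room temperature.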

Peroxisome proliferator-activated receptor alpha (Homo sapiens), sequence (Q07869 whole entry, looked up, the tested form may be a part): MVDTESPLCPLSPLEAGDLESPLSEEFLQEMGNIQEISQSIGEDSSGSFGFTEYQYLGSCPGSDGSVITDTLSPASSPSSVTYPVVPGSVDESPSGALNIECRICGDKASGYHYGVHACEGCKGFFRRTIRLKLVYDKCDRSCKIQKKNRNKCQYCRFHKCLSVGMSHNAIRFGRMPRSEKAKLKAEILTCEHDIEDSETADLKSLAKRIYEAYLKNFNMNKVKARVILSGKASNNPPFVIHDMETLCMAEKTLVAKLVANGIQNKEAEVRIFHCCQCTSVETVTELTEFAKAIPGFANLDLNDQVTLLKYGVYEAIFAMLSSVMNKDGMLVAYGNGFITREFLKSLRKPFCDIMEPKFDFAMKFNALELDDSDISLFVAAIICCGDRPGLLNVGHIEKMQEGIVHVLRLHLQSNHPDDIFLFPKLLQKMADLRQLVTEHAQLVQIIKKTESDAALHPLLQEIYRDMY

With `Cc1ccc(O)c(N)c1`, the Potency in test [1] is over 92 µM. For the same compound, the Potency result in test [2], in [3], in [4], in test [5], in test [8] and in test [11] was “inactive” in each case. In addition, the Potency entry in [12], in [13], in [14], in test [15], in test [16] and in [17] was “inactive” throughout. Moreover, the Potency result in test [20] is “inactive”. Also, the call in test [6], in test [7], in test [9] and in [10] was inactive. In addition, the max response in test [18] was -1.19%; in [19], -26.2%.
On to `O=C(O)c1ccc([N+](=O)[O-])cc1`, for which the Potency in test [1] was over 92 µM. For the same compound, the Potency entry in test [2], in test [3], in test [4], in test [5], in test [8] and in test [11] was “inactive” in each case. Also, the Potency result in test [12], in [13], in test [14], in test [15], in test [16] and in test [17] was “inactive” throughout. For the same compound, the Potency entry in [20] is “inactive”. Besides, the outcome in [6], in test [7], in test [9] and in test [10] was inactive. Besides, the max response is -2.26% and 0.632% in [18]; -7.35% and -20.8% in test [19].
With `Brc1cc(Br)c(Oc2cc(Br)c(Br)cc2Br)cc1Br`, in [1], the Potency is over 92 µM. For the same compound, the Potency entry in test [2], in test [3], in test [4], in test [5], in [8] and in [11] was “inactive” throughout. Further, the Potency entry in test [12], in test [13], in test [14], in [15], in [16] and in test [17] was “inactive” throughout. In test [20], the Potency result was “inactive”. For the same compound, the result in [6], in test [7], in test [9] and in test [10] was inactive. Besides, the max response in test [18] was -1.94%; in test [19], -7.08%.
As for `S=C(NC1CCCCC1)NC1CCCCC1`, the Potency in test [1] is over 92 µM. In addition, the Potency result in test [2], in test [3], in test [4], in test [5], in test [8] and in test [11] was “inactive” in each case. Further, the Potency entry in test [12], in [13], in [14], in test [15], in [16] and in test [17] was “inactive” each time. Moreover, the Potency result in test [20] was “inactive”. Also, the result in test [6], in test [7], in test [9] and in test [10] was inactive. Moreover, the results for the max response in [18] and in test [19] were 1.4% and -8.66%, respectively.
As to `CC/C=C/C/C=C/C/C=C/CCCCCCCC(=O)OCC`, the Potency was over 92 µM in [1] and 50.1 µM (active) in test [13]. Besides, the Potency result in [2], in [3], in test [4], in [5], in test [8] and in test [11] was “inactive” in each case. In addition, the Potency entry in [12], in [14], in [15], in test [17] and in [20] was “inactive” in each case. Also, the call in test [7], in test [9] and in [10] was inactive. Besides, the max response in test [18] was 19.5%; in test [19], -18.4%.
For `Oc1cc2c(cc1O)[C@H]1c3ccc(O)c(O)c3OC[C@@]1(O)C2`, the Potency in test [1] is over 92 µM; in test [14] it was 50.1 µM (active). The Potency result in [3], in test [4], in test [5], in test [8], in test [11] and in [17] was “inactive” in each case. Also, the outcome in test [6], in [7], in [9] and in [10] was inactive. Besides, the max response in test [18] was -1.65%; in test [19], -29.6%.
